Results on 14 compounds are retold here after ChEMBL document CHEMBL3433997, “St. Jude Leishmania screening dataset” (2016).

The target in this test is Glucose transporter (Leishmania mexicana) (UniProt O61059). As to the kind of experiment: ST_JUDE_LEISH: Cytotoxicity at 2uM final concentration against transgenic Leishmania Mexicana promastigotes LmGT2 that are glucose transport deficient and complemented with the L. Mexicana glucose transporter 2. Activity is measured by DNA content using SYBR green in vitro. Type of test: functional.
For the compound `CCN(CC)CCCCCNc1c2ccc(Cl)cc2nc2ccc(OC)cc12`, the inhibition came out at 1.52%.

Turning to `CN(C)CCOc1ccc(N2CCN(CCCCNC(=O)c3ccc(/C=C/c4cc(Cl)cc(Cl)c4)cc3)CC2)cc1`, the inhibition was -0.38%.

`CO/C(=C\C=C\c1cc2cc(Cl)c(Cl)cc2[nH]1)C(=O)NCCCCN1CCN(c2ccccc2OC)CC1`: the inhibition was 1.91%. As for `O=C(NC1CCN(Cc2ccc(Cl)cc2)CC1)c1cn(-c2ccccc2)nc1-c1cccnc1`, the figure is 1.49%; as for `Cc1ccc2c(=O)c3cc(C)ccc3[nH]c2c1`, 0.54%; as for `Cc1nc(-c2cccc(Nc3nccc(NCC(O)c4ccccc4)n3)c2)cs1` (centres undefined), 2.14%. The figure for `Cc1[nH]c(C)c(-c2ccc(-c3cccc(C(F)(F)F)c3)nc2)c(=O)c1Br` is 6.29%; for `Cc1cccn2c(=O)c3cc(C(=O)NC4CCCCC4)c(=N)n(CCCn4ccnc4)c3nc12` it is -4.98%. As for `O=C(N[C@@H](Cc1ccccc1)C(=O)NC1CCCc2ccccc21)c1ccc(O)c(-c2ccc(Cl)c(Cl)c2)c1` (some centres undefined), the figure is -0.1%; as for `O=C(NCC(CCN1CCC(c2c[nH]c3ccccc23)CC1)c1ccccc1)Nc1ccc(Cl)c(Cl)c1` (centres undefined), 2.16%. On to `CCN(CC)CCN(Cc1ccc(-c2ccc(C(F)(F)F)cc2)cc1)C(=O)Cn1c(CCc2cccc(F)c2F)nc(=O)c2ccc(C)cc21`, for which the inhibition came to 0.22%.

As for `Cc1noc(C)c1-c1cccc(CNCc2cccc(-c3ccc(-c4nc5ccccc5[nH]4)s3)c2)c1`, the inhibition stood at 7.45%.

`C[C@H](NC(=O)C1CCCC1)C(=O)Nc1ccc(-c2ccc(-c3nc4cc(C(F)(F)F)ccc4[nH]3)cc2)cc1`: the inhibition was -1.28%. Consider `COc1ccccc1CCCN1C(=O)C(c2ccccc2)(c2ccccc2)N=C1N`, for which the inhibition is 1.36%.
